Source: PubChem BioAssay
Sampled rows, rich in hits. Any-hit rate of the full collection: about 3.8%.
ERa coact inh = ER-alpha (human) coactivator binding inhibition. P03372. 1.7% of 86,000 active. inhibition, % at 25.6 µM. TR-FRET ER-alpha LBD / SRC-1 peptide, estradiol-bound; in the data active means inhibition above about 50%;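 further: 0% = receptor plus peptide control and 100% = peptide only without receptor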
Target sequence (P03372 whole entry, looked up, the tested form may be a part): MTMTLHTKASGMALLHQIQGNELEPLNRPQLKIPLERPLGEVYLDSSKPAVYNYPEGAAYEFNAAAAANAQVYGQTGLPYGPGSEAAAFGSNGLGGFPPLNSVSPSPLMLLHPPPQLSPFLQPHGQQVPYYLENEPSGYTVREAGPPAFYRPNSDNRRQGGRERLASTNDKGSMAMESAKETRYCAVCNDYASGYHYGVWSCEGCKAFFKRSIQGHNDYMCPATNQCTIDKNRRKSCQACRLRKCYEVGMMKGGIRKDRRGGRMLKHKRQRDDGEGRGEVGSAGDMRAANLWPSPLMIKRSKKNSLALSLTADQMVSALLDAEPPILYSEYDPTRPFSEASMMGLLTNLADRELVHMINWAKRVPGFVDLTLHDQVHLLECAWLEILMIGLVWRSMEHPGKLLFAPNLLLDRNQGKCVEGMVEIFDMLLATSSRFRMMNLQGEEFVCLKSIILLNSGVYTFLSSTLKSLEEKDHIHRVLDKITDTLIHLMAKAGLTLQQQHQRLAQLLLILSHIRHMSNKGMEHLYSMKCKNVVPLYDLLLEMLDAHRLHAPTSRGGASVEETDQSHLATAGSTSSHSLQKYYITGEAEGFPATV
ERb SRC1 inh = blocks coactivator binding to human estrogen receptor beta; 1.3% of 86,000 active; inhibition, % at 25.6 µM; AID 633; TR-FRET ER-beta LBD / SRC1-Cy5 peptide binding; receptor agonist-loaded with 1 µM estradiol; Q92731;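 active means compounds whose percent inhibition of the receptor-coactivator binding signal exceeds about 50% in the single-dose screen, limit read from the data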;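 further: 0% = receptor plus peptide wells without compound and 100% = peptide-only wells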
ERa coact pot = ER-alpha (human) coactivator binding potentiation. P03372. TR-FRET ERalpha-LBD/SRC-Cy5 coactivator binding, 2 h; 100 = basal binding, no effect. coactivator binding (% of control), % at 25.6 µM. 1.3% of 86,000 active. AID 639; in the data active means activity above about 200%;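 further: binding measured in presence of low estradiol as agonist stimulus; 0% = peptide alone without receptor and 100% = receptor with peptide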
MT1-MMP txn act = MT1-MMP promoter transcription activation; HT1080 MT1-MMP promoter luciferase reporter, luminescence, overnight; stronger effect = higher value; 0.16% of 86,000 active; activation factor at 10 µM;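 active means activation factor of at least 2 for MT1-MMP transcription at 10 µM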
DAT uptake mod = human DAT dopamine uptake with cocaine, either direction; LLC-PK1 hDAT cells, [14C]-dopamine uptake with cocaine IC80; actives deviate in either direction; AID 449768; 1.3% of 110,000 active; B-score at 10 µM; Q01959;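 active means Z score or B-score, a plate-position-corrected score, falls beyond the plate's 99.7% confidence bounds, in either direction; inactive means both scores lie inside the 99.7% bounds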;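 further: scored against the spread of the other compound wells on the same plate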
* marks the source's active call; other numbers are inactive results; · = no result given; ! = repeats disagree; [ ] = another dose, or the depositor's remark.

SMILES	ERa coact inh	ERb SRC1 inh	ERa coact pot	MT1-MMP txn act	DAT uptake mod
CCC/C=C(\CCC)C(NS(=O)(=O)c1ccc(-c2ccccc2)cc1)c1ccc(C(=O)OC)cc1 (stereo not drawn)	·	·	·	1.2	·
CS(=O)(=O)c1ccc(-c2cc(Br)sc2-c2ccc(F)cc2)cc1	·	·	·	·	-0.548
CN(C)c1ccc(CNC(=O)C2(C)C=CCN2C(=O)c2ccccc2)cc1 (stereo not drawn)	·	·	·	1.1	·
COc1ccc(C2C(C#N)=C3NC(=O)c4c(sc5c4CCCCC5)N3C3=C2C(=O)CC(C)(C)C3)cc1 (stereo not drawn)	·	·	·	·	2.33*
Cc1nc(SCC(=O)Nc2ccc3c(c2)OCCO3)c2oc3ccccc3c2n1	79.1*[fluorescence artefact?]	40.0	732.5*[fluorescence artefact?]	1	0.418
Cc1ccc(Cn2nnc3c(=O)[nH]c(C4CCCN(C(=O)Nc5ccc(F)cc5F)C4)nc32)cc1 (stereo not drawn)	-3.2	-10.0	96.9	1.2	3.23*
O=C(Nc1ccncc1)c1cn(-c2ccccc2)nc1-c1cccs1	18.0	1.4	228.8*[fluorescence artefact?]	1.1	·
O=C(NCc1ccccn1)C1(C(F)(F)F)C/C(=C\CCO)CCCO1 (stereo not drawn)	·	·	·	·	-0.0246
CC1(C)CC(=O)c2cnc(NCC3CCCO3)nc2C1 (stereo not drawn)	55.0*	23.5	106.2	1.3	-0.611
Cc1cc(SCC(=O)N2CCCC2)nc2ccccc12	5.3	-19.8	97.3	1.1	1.66
O=c1cc(NCc2ccco2)[nH]c(=O)n1-c1ccc(Br)cc1	35.1	47.1	86.4	1.1	0.441
CC1(C)C(O)=C(c2nc3ccccc3[nH]2)C(=N)N1c1ccccc1	-4.4	-7.0	100.8	1.1	0.279
Cc1cc(SCC(=O)Nc2ccccc2)nc(C)n1	72.3*[fluorescence artefact?]	-1.9	111.8	1	-1.12
COc1cc(-c2nc(-c3ccc(NC(=O)c4ccc(Br)o4)cc3)no2)cc(OC)c1OC	71.5*[fluorescence artefact?]	32.5	226.5*[fluorescence artefact?]	1.3	0.904
CCOC(=O)c1c(C)[nH]c(C(=O)CSc2nnnn2-c2ccccc2)c1C	57.7*[fluorescence artefact?]	57.8*[fluorescence artefact?]	205.5*[fluorescence artefact?]	1.3	-0.823
CCn1c(SCC(=O)NC(C)(C)C)nnc1-c1ccccn1	0.1	-7.5	91.4	1.1	-0.399
COc1cc(-c2nc(-c3ccccc3)c(-c3cccs3)[nH]2)cc(OC)c1OC	17.9	-4.6	252.1*	1.3	0.0278
O=C1CC(c2ccco2)CC(O)=C1C=Nc1ccc(Br)cc1 (stereo not drawn)	6.2	9.4	84.1	1.4	0.0678
Cc1oc(-c2ccc(Cl)cc2)nc1CN1CCC(C(=O)N2CCN(c3ccccn3)CC2)CC1	-5.3	-12.6	84.2	1.1	·
Cc1nn(Cc2ccc(F)cc2)c(C)c1NC(=O)c1cnn2c1NC(c1cccs1)CC2C(F)(F)F (stereo not drawn)	-1.3	0.9	90.0	1.2	2.92*
CCCCn1c(SCC(=O)N2c3ccccc3Sc3ccccc32)nc2c1c(=O)n(C)c(=O)n2C	29.5	11.4	100.4	1	3.22*
COC(=O)[C@@H]1C[C@@]2(O)[C@@H](O)[C@@H](O)[C@@H](O)C[C@H]2N1Cc1ccc(N2CCOCC2)cc1	·	·	·	1.1	·
O=C(CSc1ncnc2c1oc1ccccc12)NC1CCCCC1	56.4*[fluorescence artefact?]	51.1*[fluorescence artefact?]	289.4*[fluorescence artefact?]	1	0.795
Cc1cc(C)cc(OCc2nnc(SCC(=O)OC(C)C)o2)c1	1.1	-6.6	102.5	1.2	0.0309
O=C(N/C=N/OCc1ccc(Cl)cc1Cl)NOCc1ncc(C(F)(F)F)cc1Cl	2.2	-1.5	63.3	·	0.96
SMILES	ERa coact inh	ERb SRC1 inh	ERa coact pot	MT1-MMP txn act	DAT uptake mod
Cc1cc(=O)oc2c(CN3CCC(C)CC3)c(O)c(Cl)cc12	66.7*	69.2*[fluorescence artefact?]	40.9	1.2	-0.694
N#Cc1c(N)nc(SCc2ccccn2)c(C#N)c1-c1cccs1	21.6	26.7	373.2*[fluorescence artefact?]	1.2	0.0717
COC(=O)[C@@]1(Cc2ccccc2)[C@H]2c3cc(C(=O)N4CCCC4)n(Cc4cccc5ccccc45)c3C[C@H]2CN1C(=O)c1ccccc1	·	·	·	1.1	·
CC(=O)CCc1c(C)c2cccc(C)c2[nH]c1=O	4.2	82.2*[fluorescence artefact?]	94.9	1	0.116
Cc1cc(OC(=O)c2c(C)cc(OC(=O)c3c(C)cc(O)cc3O)cc2O)cc(O)c1C(=O)O	·	·	·	·	0.986
O=C(NCCc1c[nH]c2ccccc12)c1ccc(S(=O)(=O)NCc2ccco2)cc1	36.5	10.4	100.0	1.3	-7.67*
CC(C)CCSc1nc(N)c(C#N)cc1C#N	39.7	25.0	391.2*[fluorescence artefact?]	1.3	-0.529
CCC1(CC)C(=O)C2=C3C1[C@H](C(=O)OC)CC(C(=O)OC)C[C@H]3[C@H]1C(=O)N(c3ccccc3)C(=O)[C@H]1[C@H]2C (stereo partly drawn)	·	·	·	·	0.336
Cc1cccnc1Nc1nc(-c2ccc(O)c(O)c2)cs1	28.2	45.0	36.6	1.7	4.6*
Cc1ccc(F)cc1NC(=O)c1cccc2nccnc12	2.5	-20.7	369.6*	1.3	-0.905
Cn1c(C(=O)NC2CCCC2)cc2c(=O)n(C)c3ccccc3c21	-4.0	-5.5	119.5	1	-0.582
CC(=O)c1c(C)nn(CC(O)COc2ccc3c(c2)CCC3)c1C (stereo not drawn)	-14.9	17.4	97.0	1	14.9*
COc1cc(NC(=O)c2cccs2)c(C(=O)OCC(=O)NCc2ccco2)cc1OC	79.0*	41.9	88.8	1.2	0.326
O=C1NC(=O)C(c2cn(-c3ccccc3)nc2-c2ccc(F)cc2)N1 (stereo not drawn)	-10.0	-7.0	117.8	1.2	-0.488
COc1ccc2cc(CN(CC3COCCO3)S(=O)(=O)c3ccc(Cl)cc3)c(=O)[nH]c2c1 (stereo not drawn)	28.6	10.6	234.2*[fluorescence artefact?]	1	0.136
Cc1nc2ccccc2n2c(O)c(CC(=O)O)cc12	40.9	58.4*[fluorescence artefact?]	55.1	·	-0.356
CN(C)CC(C)(C)CNC(=O)c1cc(=O)c2ccccc2o1	·	·	·	·	-1.15
Cc1cc(C(=O)CSc2nnc(-c3ccco3)o2)c(C)n1Cc1ccco1	53.8*[fluorescence artefact?]	41.1	177.2	1.2	0.424
CCS(=O)(=O)N1Cc2ccccc2CC1C(=O)N1CCN(c2ccccc2)CC1 (stereo not drawn)	14.0	2.8	222.6*[fluorescence artefact?]	1.1	0.436
COc1ccc(-c2ccc(-c3noc(-c4ccc(OC)c(OC)c4)n3)c(OC)n2)cc1	80.5*	44.2	86.6	1.1	·
O=C(COC(=O)c1ccccc1Nc1ccccc1)NCc1ccco1	-9.0	-1.8	102.9	1.2	-0.172
CCOC(=O)n1c(SCC(N)=O)nc2ccccc21	-1.7	-10.1	106.3	0.9	1.18
COC(=O)N[C@H](CC(C)=O)c1ccccc1	·	·	·	·	-0.155
Cc1cc(C)c2cc(CN(CCO)C(=O)Nc3ccc(F)cc3)c(=O)[nH]c2c1	-5.9	-4.9	105.1	1.1	-0.451
Cn1c(=O)c2c(nc(SCC(=O)NCc3ccc4c(c3)OCO4)n2Cc2ccc(Cl)cc2)n(C)c1=O	85.5*[fluorescence artefact?]	53.7*[fluorescence artefact?]	31.7	1.1	0.847
C#Cc1ccc([C@H]2C=C(C(=O)NCc3ccccc3)O[C@@H](OCc3ccc(CO)cc3)C2)cc1	·	·	·	·	0.673
